Data published in ChEMBL document CHEMBL3988442, “University of Dundee, Small-Polar-MMV Screening Library” (2021).
Out of some 48,000 compounds screened, about 13,000 (27%) showed an effect of 50% or more. The list shows a part of the results.

System: Wolbachia pipientis
Test: Anti-Wolbachia Cell-Based Screen
Format: functional
Parameters: scale not given: in the data most compounds retested in dose-response had high values
Conditions: 5 µM

SMILES | Percent Effect [%]
O=C(CCNC(=O)c1ccoc1)Nc1cc(F)ccc1F | -1.29
CC(CCNC(=O)NCCNc1cnccn1)c1ccccc1 (configuration not stated) | 0.7277
Cc1oncc1C(=O)N1CCC2(CC1)CC(c1ccccc1)C(=O)N2C (configuration not stated) | -5.401
O=C(OCc1cc(=O)n2cc(Br)ccc2n1)c1ccc2c(c1)OCO2 | 110.5
O=c1c2ccccc2nnn1CN(CC1CCOC1)C1CC1 (configuration not stated) | -7.02
O=C(NCCc1ccccc1)C1CCCN(c2ccc3nncn3n2)C1 (configuration not stated) | 7.633
Cc1cccc(CN2CCN(c3ncnc4[nH]cnc34)CC2CCO)n1 (configuration not stated) | 8.055
CC(C)OCCOCc1cccc(NC(=O)NCc2ccncc2)c1 | 3.047
Cc1ccc(F)cc1S(=O)(=O)NCc1[nH]ncc1Br | -6.756
COCCNC(=O)c1cccnc1Oc1ccc(Cl)cc1 | 115.3
O=c1n(Cc2ccccc2F)nc2ncccn12 | 224.5
CC1CCC(N2CCC(NS(=O)(=O)CCOC(C)C)CC2)CC1 (configuration not stated) | -12.56
Cc1nc(CCN2CCCCC2)n(-c2ccc(F)cc2)n1 | -12.73
CC1(c2ccccc2)CCC(=O)N(CCN2CCOCC2)C1 (configuration not stated) | 8.315
CN1[C@H](CN2CCCC2)C[C@@H]2CN(C(=O)c3cnccn3)CC[C@@H]21 | 120.7
CN(C)C[C@@H]1CN(C(=O)Cc2cccc(O)c2)C[C@@H]1CO | -7.089
Cc1ccc(NC2CCN(C(=O)c3sccc3C3CC3)CC2)nn1 | 97.28
CCCn1ccnc1CN1C[C@@H](CN2CCCCC2)[C@@H](CO)C1 | -0.9532
CN(C)CCOCc1nnc2n1CCN(CC1CC1)CC2.O=C(O)C(F)(F)F.O=C(O)C(F)(F)F | 103.3
CNC(=O)[C@@H]1C[C@@H](N)CN1c1nnc(-c2ccccc2)s1 | -7.13
CN1CCOC(C(=O)Nc2nnc(Cc3ccc(F)cc3)[nH]2)C1 (configuration not stated) | -0.8523
CNC(=O)[C@@H](c1ccccc1OC)N1CCC[C@H]1C(=O)NCCN(C)C.Cl.Cl | -2.091
CC(C)C1SCC(=O)Nc2c1cnn2-c1ccc(Cl)cc1F (configuration not stated) | 70.31
Cc1nccn1CCC1CCN(c2ncccn2)CC1 | -9.43
Cc1nc(CN2CCN(C3CCOC3)Cc3cccnc32)cs1.O=C(O)C(F)(F)F.O=C(O)C(F)(F)F.O=C(O)C(F)(F)F (configuration not stated) | -13.84

SMILES | Percent Effect [%]
Cc1csc(N2CCC(NCC3(O)CCc4ccccc43)CC2)n1 (configuration not stated) | -8.914
COCCN(Cc1ccc(C)o1)C(=O)Nc1nnc(C(F)F)s1 | -29.25
Cc1cnn(C2CCCN(C(=O)c3cccc(Cn4ccnc4)c3)C2)c1 (configuration not stated) | 6.448
CN1CCO[C@@H]2CN(S(=O)(=O)c3ccccc3)CC[C@@H]2C1.O=C(O)C(F)(F)F | -5.775
O=C1CCN(C(=O)C2(c3ccc(F)cc3)CCOCC2)CCN1 | 5.245
O=C(NCCN1C(=O)CCC1=O)c1nc2ccccc2c(=O)[nH]1 | 1.599
Cc1cc(NC(=O)NCCc2ccc(S(N)(=O)=O)cc2)n(C)n1 | -16.74
CN(C)c1nc2c(c(N3CCCC4(CC3)CNC(=O)O4)n1)CCCC2 (configuration not stated) | 98.47
Cc1scc(C(=O)N2CCC3(CCCN(C)C3=O)C2)c1-c1ccccc1 (configuration not stated) | -11
Cc1cc2n(n1)CC(CNCc1ccnc(-n3ccnc3C)c1)CN2 (configuration not stated) | -4.434
CC(C)N1[C@@H](C(=O)NCCN(C)C)C[C@H]2CN(c3ncccn3)C[C@H]21.O=C(O)C(F)(F)F.O=C(O)C(F)(F)F.O=C(O)C(F)(F)F | -8.926
COc1cc(C(=O)N2CC(Oc3ccccc3Cl)C2)ccn1 | -4.351
Cn1cc(C(=O)N2C[C@@H]3CN(S(C)(=O)=O)CCO[C@@H]3C2)cn1 | 95.46
Fc1cccc(Cl)c1CN1CCC(c2n[nH]c3ncccc23)CC1 | 100.4
O=c1[nH]nc(CNc2ncc(Br)cn2)[nH]1 | 1.625
COc1ccccc1CN1C[C@@H](F)[C@@H](OCc2nc3ccccc3[nH]2)C1 | 0.7932
Cn1cccc1C(=O)N1C[C@H]2CN(CCN3CCCC3)C(=O)[C@H]2C1 | -3.388
CSCCCN1C(=O)CC[C@H]2CN(Cc3ncc[nH]3)CC[C@H]21 | -3.327
CCc1cnc(N)nc1NCCn1cc(Cl)cn1 | -1.568
CC(O)CN(C)C(=O)CCNC(=O)OC(C)(C)C (configuration not stated) | 96.59
Cc1cnn(CC2CN(Cc3nnc(C4CC4)n3C)CCO2)c1 (configuration not stated) | 99.89
COc1ncc(-c2nccn2CCN(C)C)cn1 | -13.85
COc1ccc(OC)c(Sc2ncccc2C(=O)NCCSC)c1 | 104.4
O=C(O)[C@@H]1CN(Cc2c[nH]c(CC3CCCC3)n2)C[C@H]1c1ccncc1 | -4.479
CNC(=O)[C@@]12CCO[C@@H]1CCN(S(=O)(=O)c1ccccc1)C2 | -56.29

SMILES | Percent Effect [%]
CN1Cc2ccccc2CC2(CCN(c3ncccn3)CC2)C1=O | -6.777
Clc1cnccc1NCc1cccc(COC2CCOCC2)c1 | -32.94
COc1ncnc(N)c1CNCCOc1ccccc1Cl | -0.9521
Cc1cnc(C(=O)N2CCC(COCc3ccccc3)C2)cn1 (configuration not stated) | 0.6759
COc1cc(NC2CCCN(c3ncccn3)C2)cc(OC)c1 (configuration not stated) | 107.2
CCSc1ncccc1C(=O)NCc1ccc(N(C)C)cc1 | 103
CN(C1CCN(c2ccccn2)CC1)S(=O)(=O)c1cccs1 | -12.42
O=S(=O)(c1c(Cl)nc2sccn12)N1CCC2(CCNCC2)C1 | -2.285
CCC(CC)NC(=O)c1cncc(Br)c1 | 15.73
Cc1nc[nH]c1CN1CCn2nc(CN3Cc4ccccc4C3)cc2C1 | 5.533
CN(Cc1ccc2c(c1)OCCO2)C(=O)Cn1ccccc1=O | -2.106
Cc1ccc(-n2cc(C(=O)N3CCn4c(C)nnc4C3)nn2)cc1 | 111.3
Cn1ccnc1SCc1nc(C(C)(C)NC(=O)OC(C)(C)C)no1 | 4.931
CN(C)c1nc(NCc2cccnc2N)ncc1F | 20.84
CCc1cc(=O)[nH]c(-c2ccc(NCCc3ccc(O)cc3)nc2)n1 | -8.547
Cc1cc(C)n(CC2CCCN2Cc2cccc(C#N)c2)n1 (configuration not stated) | -4.614
CN(Cc1ccc(F)cc1)CC1(O)CCN(C(=O)c2ccccn2)C1 (configuration not stated) | 129.8
CCN(CC)C(=O)CSc1ncc[nH]1 | 45.3
CC(=O)N1[C@H](Cn2cncn2)C[C@@H]2CN(S(C)(=O)=O)CC[C@@H]21 | -6.775
CN(Cc1nc2ccccc2o1)CC1CCCN1c1cccnn1 (configuration not stated) | 4.649
CCNC(=O)Cc1ccc(-c2cccc3c2CCNC3)cc1 | 110.7
Cc1ccc(OCC(=O)NCc2ccco2)nc1 | -11.41
COCC(=O)N1CCC(O)(CN2CCN(c3ccccc3)CC2)C1 (configuration not stated) | 93.8
O=C(c1ccc(-n2ccnn2)cc1)N(CC1CC1)c1cccnc1 | -13.01
CC(=O)NCC1CCN(c2ccnc3ccc(Br)cc23)CC1 | 3.515

SMILES | Percent Effect [%]
O=S(=O)(c1ccc(F)cc1Cl)N1CCCC1c1ccncc1 (configuration not stated) | 106.2
Cc1cc(=O)[nH]cc1C(=O)N1Cc2ccccc2N(C)CC1C (configuration not stated) | 102.2
Fc1ccccc1CN1CCC(c2n[nH]c(C3CC3)n2)CC1 | -0.8499
COc1ccccc1-c1csc(-c2cccc(C(=O)O)c2)n1 | 1.276
COCCNS(=O)(=O)c1ccc2c(c1)CCN(C(=O)c1cncn1C)C2 | -12.86
CCCN1CC(NC(=O)Nc2nc(C)n(C(C)C)n2)CC1=O (configuration not stated) | -10.65
Cc1nc(CSCCC(=O)NCc2cccnc2N(C)C)cs1 | -3.36
COc1ccccc1C(O)CNC(=O)Nc1ncccc1C (configuration not stated) | 0.5949
Cc1ccccc1CC(=O)N(C)C1CCCC1 | -4.156
CC(C)c1nnc2n1CCN(C(=O)c1ccccc1OCC1CC1)C2 | -3.948
O=c1oc(-c2cccs2)nn1CC(O)c1ccccc1 (configuration not stated) | 2.258
CCc1ccc(CN(C)Cc2nc(COc3ccccc3)no2)nc1 | 78.29
O=C1NC2(CCN(C(=O)Cc3ccsc3)CC2)CC1c1ccncc1 (configuration not stated) | -1.55
O=C(C1CCS(=O)(=O)C1)N1CCC(=Cc2cccc(F)c2)CC1 (configuration not stated) | 0.7274
NC(=O)c1sc2ccccc2c1C1CCN(S(=O)(=O)N2CCOCC2)C1 (configuration not stated) | 162.8
Cc1nc(CN2C(=O)C[C@@H]3[C@@H]2CCN3Cc2cnn(C)c2)cs1 | 96.83
Cc1ncsc1C(=O)NCCNc1cnccn1 | 4.216
Cc1cnn(CC2CN(Cc3nc(C)c4ccccc4n3)CCO2)c1 (configuration not stated) | 114.4
CCCc1cc(N2CCCC2Cn2nc(C)cc2C)n2ncnc2n1 (configuration not stated) | -3.923
O=C(c1cnc[nH]1)N1CCC(Oc2cccnc2)CC1 | -5.216
CCCc1cc(N2CCC(NCCc3ccc(O)cc3)CC2)nc(C)n1 | 19.96
Cn1ccnc1CC1CCCN(C(=O)Cc2ccccc2)C1 (configuration not stated) | 107.6
